From PubChem BioAssay come the findings set out here.

Assay [1] in a line: compounds binding Alexa647 anti-His antibody – biochemical, small-molecule microarray, 635 nm fluorescence, artefact control for SMM control protein annotation, primary screen (AID 1128).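 Also: score merges feature fluorescence with signal-to-noise for each printed compound spot.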 To be noted: higher = more signal.
In assay [2] the test system is Human papillomavirus type 1a E7 protein (residues 1-88). Kind of assay: HPV1a E7 small-molecule binders, primary screen, biochemical, small-molecule microarray, residues 1-88, 635 nm (AID 1129). As to conditions: small-molecule microarray binding, fluorescence 635 nm; higher = more signal.
Assay [3] addresses Focal adhesion kinase 1 (Homo sapiens) (UniProt Q05397). Kind of assay: PTK2 protein binding on printed compound slides – biochemical, small-molecule microarray, 635/667 nm fluorescence, BSA, DTT, primary screen (AID 1130).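 Also: composite of spot emission at 667 nm and signal to noise over triplicate slides.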 As to conditions: 635 nm fluorescence, higher = more signal.
In assay [4] the test system is Fibrinogen (Alexa647-labelled). Kind of assay: Alexa647-fibrinogen binding to printed small molecules – biochemical, small-molecule microarray, 635/667 nm fluorescence, artefact control for SMM control-protein annotation, profiling panel (AID 1131).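 Also: z-score merges 667 nm fluorescence with per-spot signal-to-noise over triplicate slides.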 As to conditions: fibrinogen-A647 binding fluorescence, higher = more signal.
The target in assay [5] is Follistatin (Homo sapiens) (UniProt P19883). Kind of assay: FST protein binding to printed compounds – biochemical, small-molecule microarray, 635/667 nm fluorescence, primary screen (AID 1132). As to conditions: 635 nm fluorescence, higher = more signal.
The target in assay [6] is Fibroblast growth factor 2 (Homo sapiens) (UniProt P09038). Kind of assay: basic fibroblast growth factor binding to printed compounds – biochemical, small-molecule microarray, 635/667 nm fluorescence, primary screen (AID 1133). As to conditions: FGF2, fluorescence 635/667, higher = more signal.
Assay [7] in a line: JC-1 mitochondrial potential readout, lung cancer cells – cell-based, A549, JC-1 fluorescence, basal, 24 h, 100 nL, profiling panel (AID 1138).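 Also: A549 lung adenocarcinoma cells under basal conditions with no added stimulus; test concentration not given here.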 To be noted: higher = more signal.
The test system of another assay is Lefty1. Kind of assay: Lefty1 protein binding to printed compounds – biochemical, small-molecule microarray, 635/667 nm fluorescence, primary screen (AID 1139). To be noted: fluorescence 635/667, higher = more signal.
For assay [8], the system named is wheat germ agglutinin (Triticum aestivum), Alexa647-labelled. The assay can be described thus: Alexa647-WGA lectin binding to printed small molecules – biochemical, small-molecule microarray, 635/667 nm fluorescence, artefact control for SMM control-protein annotation, profiling panel (AID 1140).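 Also: score merges 667 nm feature emission with signal to noise over triplicate slides.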 To be noted: WGA-A647 binding, 635 nm fluorescence, higher = more signal.

Assay [9] has as its target Luciferin 4-monooxygenase (Photinus pyralis) (UniProt P08659). Kind of assay: inhibition of purified Photinus pyralis luciferase – biochemical, luminescence, purified enzyme, 2006 set, primary screen (AID 1141).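 Also: cell-free assay with purified firefly luciferase at 100 ng per well in PBS; test concentration not given here.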 To be noted: purified firefly luciferase, SteadyGlo luminescence, 30 min; higher = more signal, called active from +8 up or from −8 down.
Assay [10] deals with Wnt5a (protein binding on small-molecule microarray). The assay can be described thus: small molecules binding Wnt5a protein – biophysical, small-molecule microarray, 635/667 nm fluorescence, primary screen (AID 1142).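 Also: fluorescence read at 667 nm with signal to noise per printed feature.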 As to conditions: 635 nm fluorescence, higher = more signal.
A short description of assay [11]: ATP-based viability of Huh7 replicon cells – cell-based, CellTiter-Glo luminescence, basal, 48 h, cytotoxicity control for HCV replication inhibitor project, primary screen (AID 1143).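 Also: Huh7 hepatoma cells carrying a hepatitis C replication reporter with no stimulus; test concentration not given here.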 As to conditions: higher = more signal, called active from +8 up or from −8 down. For orientation: In antiviral work, replicon cells carry a viral genome segment that copies itself.

The nature of assay [12]: Pseudomonas biofilm growth suppression – PAO1 strain, BacTiter-Glo luminescence, LB-PBS, primary screen (AID 1144). To be noted: P. aeruginosa PAO1 biofilm, 12 h, higher = more signal.
A short description of assay [13]: basal CRE-LacZ reporter activity in PC12 – cell-based, unstimulated, primary screen (AID 1145). To be noted: no forskolin, luminescence, 4.5 h, higher = more signal, called active from +8 up or from −8 down.
The nature of assay [14]: forskolin-driven CRE-LacZ activity in PC12 – cell-based, CRE-LacZ reporter, forskolin-stimulated, primary screen (AID 1146).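 Also: PC12 cells with 6xCRE LacZ reporter stimulated by forskolin 10 µM; beta-galactosidase reporter signal reflecting CREB driven transcription.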 As to conditions: luminescence, 4.5 h, higher = more signal, called active from +8 up or from −8 down.
The target of assay [15] is Streptavidin (Streptomyces avidinii) (UniProt P22629). The assay can be described thus: compounds binding control protein streptavidin – biophysical, small-molecule microarray, 635/667 nm fluorescence, artefact control for SMM compound annotation, primary screen (AID 1147).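 Also: signal reflects streptavidin binding to arrayed compounds as a control protein.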 As to conditions: higher = more signal.
Assay [16] can be described thus: probe aInhba binding on compound microarray – biochemical, small-molecule microarray, 635/667 nm fluorescence, primary screen (AID 1148).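 Also: score merges 667nm spot fluorescence with signal-to-noise for antibody binding to printed compounds.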 As to conditions: higher = more signal.
Assay [17] addresses Torsin-1A (Homo sapiens) (UniProt O14656). Kind of assay: TOR1A wild-type binding on microarray – cell lysate, small-molecule microarray, lysate, 635/667 nm, primary screen (AID 1149). To be noted: COS7 hTOR1A-WT lysate, 635 nm fluorescence, higher = more signal.
Assay [18] shares this target. Kind of assay: torsin A mutant lysate binding on microarrays – cell lysate, small-molecule microarray, COS7 lysate, 635/667 nm fluorescence, primary screen (AID 1150).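 Also: score pools 667 nm emission and signal to noise measuring lysate protein binding.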 To be noted: COS7 hTOR1A mutant lysate, 635 nm fluorescence, higher = more signal.
In assay [19] the test system is Sonic hedgehog protein (Shh). The assay can be described thus: Sonic hedgehog microarray binding compounds – biochemical, small-molecule microarray, 635/667 nm fluorescence, primary screen (AID 1151).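 Also: Shh protein binding to compounds spotted on small-molecule microarray slides; score combines spot fluorescence intensity with signal-to-noise across triplicate slides.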 As to conditions: 635 nm fluorescence, higher = more signal.

Active and inactive are the calls of the source. Unless noted, no rule for the calls is given here.

Torsin-1A (Homo sapiens), sequence (O14656 whole entry, looked up): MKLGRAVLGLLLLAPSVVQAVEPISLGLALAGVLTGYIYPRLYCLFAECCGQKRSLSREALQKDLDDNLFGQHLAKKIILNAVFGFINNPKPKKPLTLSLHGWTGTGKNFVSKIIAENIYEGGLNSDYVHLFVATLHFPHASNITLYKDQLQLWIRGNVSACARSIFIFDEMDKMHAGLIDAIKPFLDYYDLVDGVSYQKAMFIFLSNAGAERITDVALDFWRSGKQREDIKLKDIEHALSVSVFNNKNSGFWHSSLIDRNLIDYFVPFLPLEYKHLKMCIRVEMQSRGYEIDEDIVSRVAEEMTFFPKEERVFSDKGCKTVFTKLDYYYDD
Fibroblast growth factor 2 (Homo sapiens), sequence (P09038 whole entry, looked up): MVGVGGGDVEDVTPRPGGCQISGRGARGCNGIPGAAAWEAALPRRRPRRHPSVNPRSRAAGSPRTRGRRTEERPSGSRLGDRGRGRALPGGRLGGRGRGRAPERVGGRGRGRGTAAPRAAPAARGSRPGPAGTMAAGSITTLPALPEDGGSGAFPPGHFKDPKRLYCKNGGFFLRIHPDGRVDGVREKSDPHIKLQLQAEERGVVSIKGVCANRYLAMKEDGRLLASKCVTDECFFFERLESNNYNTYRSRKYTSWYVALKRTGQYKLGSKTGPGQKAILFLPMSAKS
Follistatin (Homo sapiens), sequence (P19883 whole entry, looked up): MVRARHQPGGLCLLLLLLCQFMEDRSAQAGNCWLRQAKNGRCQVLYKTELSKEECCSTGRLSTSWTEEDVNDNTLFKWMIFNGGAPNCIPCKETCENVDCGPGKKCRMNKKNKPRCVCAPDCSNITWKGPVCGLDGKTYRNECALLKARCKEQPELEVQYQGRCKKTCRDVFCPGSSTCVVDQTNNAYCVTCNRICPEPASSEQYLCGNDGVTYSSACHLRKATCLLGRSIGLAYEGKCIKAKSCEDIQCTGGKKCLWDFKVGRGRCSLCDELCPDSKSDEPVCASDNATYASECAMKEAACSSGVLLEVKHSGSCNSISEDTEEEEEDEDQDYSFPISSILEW
Focal adhesion kinase 1 (Homo sapiens), sequence (Q05397 whole entry, looked up): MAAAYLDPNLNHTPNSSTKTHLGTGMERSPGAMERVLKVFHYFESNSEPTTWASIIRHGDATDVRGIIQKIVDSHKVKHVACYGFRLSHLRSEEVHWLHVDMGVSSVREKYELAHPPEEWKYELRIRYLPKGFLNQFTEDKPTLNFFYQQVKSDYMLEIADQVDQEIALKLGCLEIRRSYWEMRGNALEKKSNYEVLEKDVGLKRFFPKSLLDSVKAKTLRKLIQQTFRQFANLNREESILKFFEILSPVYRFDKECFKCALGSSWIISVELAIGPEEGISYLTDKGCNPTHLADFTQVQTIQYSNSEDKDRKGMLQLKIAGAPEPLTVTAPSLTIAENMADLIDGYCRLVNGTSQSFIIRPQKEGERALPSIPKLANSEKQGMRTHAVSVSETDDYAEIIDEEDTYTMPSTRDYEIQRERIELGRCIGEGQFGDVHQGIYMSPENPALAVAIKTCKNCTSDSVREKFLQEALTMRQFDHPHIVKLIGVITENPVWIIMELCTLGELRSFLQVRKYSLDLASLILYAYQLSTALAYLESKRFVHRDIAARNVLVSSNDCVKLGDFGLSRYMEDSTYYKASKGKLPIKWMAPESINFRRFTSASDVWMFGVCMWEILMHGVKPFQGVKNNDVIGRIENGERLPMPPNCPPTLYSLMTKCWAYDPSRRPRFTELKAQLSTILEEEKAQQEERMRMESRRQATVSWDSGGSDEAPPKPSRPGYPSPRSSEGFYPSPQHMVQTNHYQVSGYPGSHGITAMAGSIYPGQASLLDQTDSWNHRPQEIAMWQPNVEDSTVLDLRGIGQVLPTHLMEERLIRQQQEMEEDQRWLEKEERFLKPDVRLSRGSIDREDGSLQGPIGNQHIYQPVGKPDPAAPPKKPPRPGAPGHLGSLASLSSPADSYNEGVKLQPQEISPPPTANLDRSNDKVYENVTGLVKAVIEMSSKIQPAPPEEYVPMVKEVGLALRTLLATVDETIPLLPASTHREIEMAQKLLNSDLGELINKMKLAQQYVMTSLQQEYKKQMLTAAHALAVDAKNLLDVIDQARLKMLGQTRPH
Streptavidin (Streptomyces avidinii), sequence (P22629 whole entry, looked up): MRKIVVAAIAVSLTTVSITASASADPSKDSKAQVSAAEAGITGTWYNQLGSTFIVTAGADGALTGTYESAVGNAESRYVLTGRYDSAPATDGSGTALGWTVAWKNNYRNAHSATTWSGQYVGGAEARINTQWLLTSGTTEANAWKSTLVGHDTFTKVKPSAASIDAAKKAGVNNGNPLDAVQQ
Luciferin 4-monooxygenase (Photinus pyralis), sequence (P08659 whole entry, looked up): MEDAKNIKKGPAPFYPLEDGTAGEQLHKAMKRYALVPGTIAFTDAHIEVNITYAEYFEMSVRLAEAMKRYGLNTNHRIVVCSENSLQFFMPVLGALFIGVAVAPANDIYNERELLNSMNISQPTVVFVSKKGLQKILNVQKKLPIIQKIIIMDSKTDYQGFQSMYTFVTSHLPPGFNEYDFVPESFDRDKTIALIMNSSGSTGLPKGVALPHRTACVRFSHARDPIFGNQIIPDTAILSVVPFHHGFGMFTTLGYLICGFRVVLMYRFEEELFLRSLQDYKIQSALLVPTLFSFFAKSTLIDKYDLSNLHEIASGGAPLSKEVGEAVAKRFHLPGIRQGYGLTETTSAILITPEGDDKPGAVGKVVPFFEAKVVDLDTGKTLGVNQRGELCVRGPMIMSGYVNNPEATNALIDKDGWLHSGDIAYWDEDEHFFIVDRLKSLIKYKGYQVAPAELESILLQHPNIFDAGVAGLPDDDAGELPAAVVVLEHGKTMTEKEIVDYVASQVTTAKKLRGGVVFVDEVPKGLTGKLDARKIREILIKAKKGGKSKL

For the compound `C=CC[C@@]1(C(=O)N2CCOCC2)N=C(c2ccc(OCCCO)cc2)O[C@@H]1c1ccccc1CN=[N+]=[N-]`, the composite z-score in [1] was 3.06; in [2], 1.23; in assay [3], 0.201; in [4] it was 0.905; in assay [5], 1.35; in assay [6], 1.45. The composite z-score is 0.349 in the assay with Lefty1; 0.786 in [8]; 0.935 in [10]; 1.28 in [15]; 0.305 in [16]; 0.495 with Torsin-1A (Homo sapiens) [17]. The composite z-score with Torsin-1A (Homo sapiens) [18] came to 1.46; in [19] it was 0.0134. The z-score was 1.97 in [7]; 0.0079 (inactive) in assay [9]; -2.2 (inactive) in [11]; 0.887 (inactive) in assay [12]; 0.204 (inactive) in assay [13]; -0.818 (inactive) in [14].

Take `COCCOC(=O)N1C(=O)[C@@]2(c3cc(C#CCC(C(=O)OC)C(=O)OC)ccc31)[C@H](C(=O)N1CCc3cc(OC)c(OC)cc3C1)[C@H]1C(=O)O[C@H](c3ccccc3)[C@H](c3ccccc3)N1[C@@H]2c1ccc(OCCO)cc1`: the composite z-score in assay [1] was determined as 2.19; in [2], 1.2; in assay [3], 0.497; in [4] it was 0.783; in assay [5] it was 1.31; in assay [6], 1.45. In addition, the composite z-score in the assay on Lefty1 was determined as 1.02; in assay [8], 0.519; in assay [10] it was 0.587; in [15], 0.523; in assay [16], 0.19; with Torsin-1A (Homo sapiens) [17] it was 0.817. Besides, the composite z-score with Torsin-1A (Homo sapiens) [18] came out at 0.914; in assay [19] it was 1.73. The z-score in assay [7] is -1.04; in assay [9], -1.25 (inactive); in assay [11], -0.0887 (inactive); in assay [12], -0.442 (inactive); in assay [13], 0.0653 (inactive); in assay [14] it was -0.333 (inactive).

On to `CC(CO)N1C(=O)[C@@H]2[C@H]3C(=O)OCC=C[C@H]3OC23C=CCN(Cc2ccccc2)C(=O)[C@@H]13` (stereo not given in full), for which the composite z-score in assay [1] was 0.543; in assay [2], -0.696; in [3], 0.769; in [4] it was -0.854; in [5] it was -0.139; in [6] it was -0.173. Further, the composite z-score in the assay with Lefty1 is -0.279; in assay [8], 0.22; in assay [10], 0.0691; in assay [15], -0.245; in assay [16], -0.21; with Torsin-1A (Homo sapiens) [17] it was -1.32. Further, the composite z-score was -0.14 in the assay with Torsin-1A (Homo sapiens) [18] and -0.0627 in assay [19]. The z-score was -0.376 in [7]; -3.05 (inactive) in [9]; 0.0021 (inactive) in assay [11]; -1.11 (inactive) in assay [12]; -1.44 (inactive) in assay [13]; -1.08 (inactive) in assay [14].

For the compound `COC(=O)[C@@]1(Cc2ccc(OC)cc2)[C@@H]2C(=CC(=O)[C@H]2CC(=O)C(=O)N(C)C)CN1C(=O)c1ccccc1`, the composite z-score in assay [1] was 0.318; in [2], 1.23; in assay [3] it was 0.242; in [4], 0.833; in [5], 0.433; in assay [6], -0.139. The composite z-score in the assay on Lefty1 is -0.973; in assay [8], 0.521; in [10], 0.956; in assay [15], 1.23; in assay [16], 1.04; with Torsin-1A (Homo sapiens) [17], 0.0826. Also, the composite z-score with Torsin-1A (Homo sapiens) [18] is 0.387; in assay [19] it was -0.671. Also, the z-score in [7] was 0.437; in [9], 2.12 (inactive); in assay [11], -3.7 (inactive); in assay [12], -0.946 (inactive); in [13] it was 0.0109 (inactive); in assay [14], 0.0777 (inactive).

Consider `C=CCC(OC(C)=O)[C@@H]1[C@@H](N(Cc2cc3ccccc3o2)C(=O)Cc2ccc(F)cc2)c2cc(OCCCO)ccc2N1C(=O)c1ccc2ccccc2c1` (stereo not given in full), for which the composite z-score is -0.232 in assay [1]; -0.835 in assay [2]; -0.167 in [3]; -1.03 in assay [4]; 0.722 in assay [5]; -0.143 in [6]. Besides, the composite z-score with Lefty1 was 0.777; in [8] it was 0.181; in assay [10] it was 0.117; in assay [15] it was 0.0943; in assay [16], -0.176; with Torsin-1A (Homo sapiens) [17] it was -0.312. The composite z-score is 0.237 in the assay with Torsin-1A (Homo sapiens) [18] and 0.697 in [19]. In addition, the z-score in [7] was 1.08; in [9], -0.514 (inactive); in assay [11], -0.008 (inactive); in assay [12] it was 0.101 (inactive); in [13] it was 2.6 (inactive); in [14], 0.86 (inactive).
